# Assay outcomes as filed in PubChem.
# An excerpt weighted towards active compounds, which were near 4.5% of everything screened.
# DAX1 inh-1 – inhibitors of DAX1 repression of SF-1 activated StAR promoter | HEK293T StAR-luciferase reporter, SF-1/DAX-1 repression relief | inhibition, % at 6.8 µM | 1.1% of 370,000 active;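 active = inhibition above the mean over all tested compounds plus 3 SD, cut at about 3.6% in these data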;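 note: 0% = DAX-1 cells with DMSO and 100% = cells lacking DAX-1 with DMSO; higher inhibition means more luminescence from relief of DAX-1 repression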
# DAX1 inh-2 – inhibitors of human orphan nuclear receptor DAX1 (NR0B1); P51843; HEK293 Gal4-DAX1 luciferase reporter, luminescence; inhibition, % at 6.75 µM; 0.99% of 340,000 active; AID 504766;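 active = inhibition above the mean over all tested compounds plus 3 SD, cut at about 4.2% in these data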;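 note: 0% = DAX1-transfected cells with DMSO and 100% = empty-vector control cells with DMSO; inhibition shows as a rise in luminescence from relieved DAX1 repression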
# Target sequence (P51843 207-470 limits assumed): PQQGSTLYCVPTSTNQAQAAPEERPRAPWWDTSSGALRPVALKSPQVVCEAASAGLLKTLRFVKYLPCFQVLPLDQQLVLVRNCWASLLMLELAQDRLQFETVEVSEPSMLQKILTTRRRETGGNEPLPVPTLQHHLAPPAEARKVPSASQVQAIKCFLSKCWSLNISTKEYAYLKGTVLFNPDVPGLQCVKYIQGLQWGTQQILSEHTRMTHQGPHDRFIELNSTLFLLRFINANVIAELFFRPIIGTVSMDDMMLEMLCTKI
# FXN GAA850 act – frataxin GAA850 promoter activation. AID 540364. 0.56% of 360,000 active. HEK293 lucGAA850 FXN promoter luciferase reporter, 24 h; percent of 10 µM SAHA response. activation, % at 6 µM;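 active = activation above the average of all compounds screened plus 3 SD, cutoff fixed separately per campaign, cut at about 7.5% in these data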;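 note: 0% = DMSO wells and 100% = 10 µM SAHA wells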
# hgDAF-12 ag – agonists of H. glycines DAF-12 nuclear receptor | HEK293 GAL4-hgDAF12 UAS-luciferase reporter, agonist luminescence; normalized to butyrate control | AID 687014 | activation, % at 6.8 µM | 1.8% of 370,000 active;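 active = activation above a cutoff set at the mean of all screened compounds plus 3 SD, cut at about 10% in these data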;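 note: 0% = DMSO wells and 100% = sodium butyrate wells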
# hcDAF12 agonist – activates DAF-12 receptor from parasite H. contortus | HEK293 hcDAF-12 lit1-tk-luc reporter, luminescence; 0% DMSO, 100% Δ7-dafachronic acid | 1.4% of 370,000 active | activation, % at 6.8 µM;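 active = activation above the mean of all tested compounds plus 3 SD, cut at about 5.5% in these data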;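 note: 100% = response to 3 µM Δ7-dafachronic acid high control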
# ssDAF12 agonist – activators of S. stercoralis DAF-12 nuclear receptor | 1% of 370,000 active | HEK293 ssDAF-12/GRIP1 lit1-tk-luc reporter, luminescence; % of 3 µM dafachronic acid response | AID 652126 | activation, % at 6.8 µM;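 active = activation above the mean over all tested compounds plus 3 SD, cut at about 0.9% in these data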;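 note: 0% = DMSO-only wells and 100% = 3 µM delta7-dafachronic acid wells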
# * marks the source's active call; other numbers are inactive results; / = no result shown.
SMILES,DAX1 inh-1,DAX1 inh-2,FXN GAA850 act,hgDAF-12 ag,hcDAF12 agonist,ssDAF12 agonist
CCCCCCP(=O)(O)c1ccccc1,-0.4,6.1*,-1.0,-1.3,-0.5,-0.9
O=C(Nc1ccccc1)N(O)c1ccc(Cl)cc1,0.5,0.8,1.1,5.0,3.8,1.6*
C=CCNC(=O)CN(C(=O)Cc1ccc(Cl)cc1)c1cccc(Br)c1,-0.4,/,/,-3.1,-0.8,-0.8
Cc1cc(NCCCN2CCOCC2)n2ncc(-c3ccccc3)c2n1,2.9,1.8,4.5,10.7*,6.0*,1.3*
COc1cc2c(cc1NC(=O)CSc1nnc(-c3cccnc3)n1-c1ccc(Br)cc1)oc1ccccc12,-0.1,/,/,3.1,0.0,-1.4
C#CCNC(=O)C[C@H]1C[C@@]2(C(=O)OC)C(=C[C@H](C(C)C)O[C@@H]2C2CC2)N(Cc2cccc3ccccc23)C1=O,-0.9,/,/,-0.5,-1.2,-0.9
O=C(NCc1ccc2c(c1)OCO2)c1ccc2c(=O)n(C3CCCC3)c(=O)[nH]c2c1,-0.4,4.9*,1.9,2.1,-0.2,-0.9
CN(C)c1ccc(C=C2C(=O)OC(C)(C(C)(C)C)OC2=O)cc1 (stereo unspecified),0.1,0.6,1.4,0.2,-1.5,-0.9
COc1cc(C2c3cc4c(cc3OC(NCc3ccccc3)C2C)OCO4)cc(OC)c1OC (stereo unspecified),3.4,-0.8,-1.3,-4.7,0.2,-0.7
O=C(CCc1ccccc1)Nc1ccc2c(c1)OCCO2,2.4,2.1,-1.3,11.8*,3.4,0.3
O=C(CCCCC(=O)Nc1c(I)cc(I)c(C(=O)O)c1I)Nc1c(I)cc(I)c(C(=O)O)c1I,0.3,-0.7,-1.8,-1.7,0.4,1.9*
CC(=O)Nc1ccc(N2C(=O)CC(Sc3nc(C)cc(C)n3)C2=O)cc1 (stereo unspecified),0.1,-0.7,0.9,1.8,2.2,-0.9
S=C(Nc1ccccc1)N1CCN(c2ccccn2)CC1,-0.7,-0.4,3.5,-2.5,-1.5,1.9*
COc1ccc(C=C2C(=O)OC(C)(C)OC2=O)cc1OC,0.2,2.7,1.5,3.2,-0.8,-1.8
CCCC(C(=O)NCC1CCCO1)N(C(=O)CNS(=O)(=O)c1ccccc1)c1ccc(F)cc1 (stereo unspecified),-0.4,4.6*,4.0,-1.4,-1.9,-1.3
COc1ccc(/C=N/NC(=O)C(=O)N2CCN(c3ccccc3OC)CC2)cc1,-0.2,1.0,8.4*,1.4,-2.9,-1.6
COc1ccc(OC)c(Nc2cc(C)nc3nc(C)nn23)c1,-1.3,1.1,-3.2,1.8,-2.9,-1.0
Cc1cc(Nc2ccc(C)c(Br)c2)n2nc(C)nc2n1,-0.3,4.4*,0.4,-0.1,-0.9,-3.5
CC(=O)C1=C(O)C(=O)N(CCc2c[nH]c3ccccc23)C1c1cccc(O)c1 (stereo unspecified),0.4,-0.6,1.5,0.5,5.7*,0.2
Cc1ccc(NC(=O)CCCC(=O)O)c(-c2nc3ccccc3[nH]c2=O)c1,0.4,0.6,0.2,-0.5,2.0,0.9*
FC(F)(F)c1ccccc1Cc1c(C2CCCCC2)nc2ccc(Cl)cn12,-1.0,/,/,-1.4,-0.2,-1.4
NC(=O)c1cnn2c(C(F)(F)F)cc(-c3ccc(F)cc3)nc12,-0.8,-0.3,-0.2,-1.5,-2.2,-1.7
COc1ccc(/C=N/Nc2ncc(-c3ccccc3)cn2)c(OC)c1,-0.2,-0.8,-4.8,-1.0,-2.2,-1.5
COc1ccc(NC(=O)c2scc(S(=O)(=O)C(C)C)c2N)cc1,2.3,2.5,5.6,10.9*,4.7,1.2*
O=C(NCCc1cccs1)c1cccs1,3.2,1.5,3.5,10.6*,2.1,-0.4
SMILES,DAX1 inh-1,DAX1 inh-2,FXN GAA850 act,hgDAF-12 ag,hcDAF12 agonist,ssDAF12 agonist
O=C(CN1CCCCCC1)Nc1cccc(NC(=O)CN2CCCCCC2)c1,0.0,4.5*,1.4,-0.6,-1.6,-1.5
COC(=O)c1c(NC(C)=O)sc(C(=O)Nc2ccccc2F)c1C,2.5,0.1,5.4,13.0*,1.3,-0.8
Cc1nc(CNS(=O)(=O)c2ccc3c(c2)CCCC3)cs1,-1.6,-2.0,1.2,-3.3,5.9*,-1.6
CC(=O)c1c(C)[nH]c(C(=O)Nc2ccc(Cl)cc2F)c1C,1.6,1.9,3.0,11.3*,1.9,-0.4
CSc1nsc(N/N=C/c2ccc3c(c2)OCO3)c1C#N,2.0,1.8,4.5,12.3*,2.8,-0.1
CC(/C=C/C(=O)c1ccc(C)cc1)=C\c1ccccc1,1.1,5.3*,2.9,4.4,4.1,-0.1
Cc1ccc(NC(=O)c2cnccn2)cc1C,1.8,4.6*,2.9,11.4*,3.1,-0.4
COc1ccc(N2C(=O)C(CC(=O)Nc3ccccc3)N(Cc3ccccn3)C2=S)cc1 (stereo unspecified),-0.6,-1.7,-4.7,2.0,-0.7,-1.5
Cc1ccc(OCc2ccccc2C)c([N+](=O)[O-])n1,-0.3,-0.4,5.3,2.9,0.7,-0.8
c1coc(-c2nnc3n2N=C(c2ccc4c(c2)OCO4)CS3)c1,-1.4,/,/,0.3,-1.7,-1.4
COC(=O)C12CCCN1C1C(=O)N(Cc3ccc(C(N)=O)cc3)CC1C2 (stereo unspecified),-0.5,/,/,-0.5,-1.9,-0.9
O=C(N/N=C/c1ccco1)c1[nH]ncc1Br,2.7,7.1*,4.9,7.2,0.6,0.3
COc1ccccc1-c1cc(C(=O)N2CCN(c3ccc(F)cc3)CC2)no1,0.4,-0.4,-2.6,1.7,-1.2,-0.7
O=S1(=O)NC2c3ccccc3CC2O1 (stereo unspecified),0.2,-0.3,0.1,1.8,2.7,0.9
COCc1nnc(NS(=O)(=O)c2ccccc2)s1,-0.3,-0.8,1.2,-1.5,-0.5,-0.7
COC(=O)c1cnn(-c2ccccc2)c1C(OC)OC,0.0,4.5*,0.5,0.5,-0.3,-1.5
O=C(/C=C(\Nc1cccc(Cl)c1)c1ccccc1)c1ccccc1,3.7*,/,/,6.9,0.0,0.2
Cc1ccc2nc(-c3ccc(NC(=O)CN4CCN(c5ccccn5)CC4)cc3)sc2c1,0.1,/,-0.6,3.0,-0.3,-1.6
OC[C@H]1CC[C@@H]2O[C@H](CCc3ccc(-c4ccc(F)cc4)cc3)[C@H](n3cc(C4CC4)nn3)C[C@@H]2O1,-0.5,/,/,1.3,1.5,-1.5
COc1ccc(-c2c(Cc3ccccc3)nc(NC(=O)c3ccccc3)n2Cc2ccc(OC)cc2OC)cc1,0.2,/,/,4.5,2.4,-1.4
Cc1cccc2sc(NNC(=O)c3cc(=O)c4ccccc4o3)nc12,1.1,-0.4,5.0,4.4,6.0*,1.4*
Cc1cc(Cl)cc(Cl)c1OCCN1CCCC1,-0.4,-1.0,1.0,-1.6,-1.4,0.2
Cc1c(C(C)c2ccccc2O)c2ccccc2n1C (stereo unspecified),-0.8,/,/,3.8,2.9,-0.7
